# ± gives the standard deviation of the averaged measurements.
# Test system: Caenorhabditis elegans N2 infected with Nematocida parisii ERTm1
# Experiment: progeny production relative to DMSO uninfected control; higher = more progeny despite microsporidia infection (inhibition of infection with low host toxicity)
# Settings: infection time 6 days; 40 µM
# Procedure, shortened: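 Progeny production is reported as a percentage of spore-free vehicle wells and averaged across replicates. It was measured after bleach-synchronised wild-type C. elegans L1 larvae (100 per well) spent 6 days shaking at 21°C in K-medium with E. coli OP50, 15,000 N. parisii spores/μL and compound at 100 μM or 40 μM in 1% DMSO. Counting used Rose Bengal staining, flatbed scanning and WorMachine, and each compound and dose was tested three times.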
row,Structure (SMILES),progeny production [%]
1,NNC(=O)c1ccncc1,12.3 ± 5.7
2,Fc1ccc2c(/C=C/c3cccnc3)c[nH]c2c1,3.47 ± 0.88
3,Nc1cccc(-c2nc(N)nc(NC3Cc4ccccc4C3)n2)c1,8.19 ± 3.8
4,CC(Cc1ccccc1)C(=O)Nc1ccc(Cl)cc1C(=O)O (stereo not given),7.65 ± 4.2
5,O=C(CSc1nnc(Br)n1-c1ccc(C2CC2)c2ccccc12)Nc1ccc(C(=O)O)cc1Cl,3.49 ± 1.1
6,COc1ccc(OCc2ccc(COc3c(Cl)cccc3Cl)cc2)c(Cl)c1,5.83 ± 3.1
7,Nc1nc2c(ncn2COCCO)c(=O)[nH]1,6.44 ± 2.2
8,COc1ccc2c(c1OC)C(=O)OC2C1c2c(cc3c(c2OC)OCO3)CCN1C (stereo not given),5.88 ± 3.7
9,O=C1C=C(c2ccccc2)S(=O)(=O)c2ccccc21,9.24 ± 1.8
10,NC(=O)c1ccccc1NC(=O)c1ccc(C(=O)Nc2ccccc2C(N)=O)cc1,8.47 ± 2.6
11,O=S(=O)(Nc1ccccc1)c1ccc(NC(=S)Nc2ccccc2)cc1,8.72 ± 4.5
12,CCOC(=O)N[C@@H]1CC[C@@H]2[C@@H](C1)C[C@H]1C(=O)O[C@H](C)[C@H]1[C@H]2/C=C/c1ccc(-c2cccc(F)c2)cn1,4.47 ± 3.1
13,O=C(N[C@H](Cc1cccc2ccccc12)C(=O)NCCc1c[nH]cn1)C1Cc2ccccc2C1,7.87 ± 3.1
14,Cc1ccc(N2CCC(CCOc3ccc(S(C)(=O)=O)cc3)CC2)nn1,4.13 ± 1
15,[N-]=[N+]=N[C@H]1C[C@H](n2ccc(=O)[nH]c2=O)O[C@@H]1CO,4.8 ± 1.5
16,COC(=O)Nc1nc2c(C)cccc2[nH]1,13.8 ± 1.7
17,COc1cc(Cc2cnc(N)nc2N)cc(OC)c1OC,1.91 ± 0.77
18,O=[N+]([O-])c1cn(Cc2nc(O)nc(O)c2Br)cn1,8.41 ± 4.5
19,O=c1cc(NCCCN[C@@H]2CCOc3c(Br)cc(Br)cc32)[nH]c2ccsc12,5.52 ± 2.9
20,Cc1oncc1C(=O)Nc1ccc(C(F)(F)F)cc1,3.59 ± 1.6

row,Structure (SMILES),progeny production [%]
1,COc1cc2c(O)c3c(c(-c4ccc5c(c4)OCO5)c2cc1OC)C(=O)OC3,4.37 ± 1.7
2,O=c1nc(N2CCN(CC3CCCCC3)CC2)sc2c([N+](=O)[O-])cc(C(F)(F)F)cc12,4.77 ± 2.5
3,CCc1cc(Cc2cnc(N)nc2N)cc2c1N(C)CCC2C (stereo not given),11.7 ± 8.4
4,CC(=O)N[C@H](C)C(=O)N[C@H](Cc1ccccc1)C(=O)O,9.08 ± 7.2
5,Nc1cc(-c2nc3ccccc3[nH]2)n[nH]c1=O,6.4 ± 6.5
6,O=S(=O)(Nc1ccc(O)cc1)c1cccc2cccnc12,5.85 ± 2.2
7,C[C@H](NC(CC(=O)c1ccccc1C(F)(F)F)C(=O)O)c1ccccc1 (stereo not given in full),8 ± 6.4
8,COc1nc2ccc(Br)cc2cc1[C@@H](c1ccccc1)[C@@](O)(CCN(C)C)c1cccc2ccccc12,7.24 ± 3.5
9,C[C@@H](NC(=O)c1cccc(-c2cnc(-c3cc4ccccc4cn3)[nH]2)c1)c1ccc(F)cc1,5.74 ± 3.9
10,C[C@H](Cn1cnc2c(N)ncnc21)OCP(=O)(O)O,6.28 ± 6.8
11,CN1CCN(c2ccc3[nH]c(-c4ccc5[nH]c(-c6ccc(O)cc6)nc5c4)nc3c2)CC1,6.36 ± 1.4
12,COc1ccc2nc(-c3ccccc3)cc(O)c2c1,10.7 ± 7.9
13,CC1(C)[C@H](C(=O)O)N2C(=O)C[C@H]2S1(=O)=O,4.44 ± 0.8
14,Cc1nc(-c2ccc(C3N(C)c4ccc(F)cc4C(=O)N3c3ccccc3)s2)cs1 (stereo not given),3.69 ± 1.5
15,O=C(O)c1cc(-c2ccccc2)nc2ccccc12,6.15 ± 0.79
16,Cc1cc(Nc2ccc(F)cc2)nc(SCc2nc3ccccc3[nH]2)n1,3.08 ± 0.71
17,Clc1cc2nc(C3CCNCC3)n(Cc3ccc(CNCCc4c[nH]cn4)cc3)c2cc1Cl,7.61 ± 2.7
18,CCc1nc(N)nc(N)c1C#CC(C)c1cc(OC)cc(-c2ccncc2)c1 (stereo not given),5.28 ± 2.2
19,O=C(Cc1ccccc1F)Nc1nc2ccccc2[nH]1,4.94 ± 2.8
20,C[C@@H](NC(=O)c1ccccc1-c1ccccc1)B(O)O,3.09 ± 1.4

# Same assay, conditions: infection time 6 days; 100 µM
row,Structure (SMILES),progeny production [%]
1,NNC(=O)c1ccncc1,14.7 ± 5.8
2,Fc1ccc2c(/C=C/c3cccnc3)c[nH]c2c1,19.9 ± 9
3,Nc1cccc(-c2nc(N)nc(NC3Cc4ccccc4C3)n2)c1,20.6 ± 10
4,CC(Cc1ccccc1)C(=O)Nc1ccc(Cl)cc1C(=O)O (stereo not given),14.4 ± 0.88
5,O=C(CSc1nnc(Br)n1-c1ccc(C2CC2)c2ccccc12)Nc1ccc(C(=O)O)cc1Cl,15.1 ± 5.4
6,COc1ccc(OCc2ccc(COc3c(Cl)cccc3Cl)cc2)c(Cl)c1,12.3 ± 5.3
7,Nc1nc2c(ncn2COCCO)c(=O)[nH]1,8.34 ± 8.3
8,COc1ccc2c(c1OC)C(=O)OC2C1c2c(cc3c(c2OC)OCO3)CCN1C (stereo not given),14.7 ± 9.2
9,O=C1C=C(c2ccccc2)S(=O)(=O)c2ccccc21,38 ± 9.4
10,NC(=O)c1ccccc1NC(=O)c1ccc(C(=O)Nc2ccccc2C(N)=O)cc1,11.6 ± 6.2
11,O=S(=O)(Nc1ccccc1)c1ccc(NC(=S)Nc2ccccc2)cc1,11.2 ± 6.4
12,CCOC(=O)N[C@@H]1CC[C@@H]2[C@@H](C1)C[C@H]1C(=O)O[C@H](C)[C@H]1[C@H]2/C=C/c1ccc(-c2cccc(F)c2)cn1,9.38 ± 3.8
13,O=C(N[C@H](Cc1cccc2ccccc12)C(=O)NCCc1c[nH]cn1)C1Cc2ccccc2C1,17.2 ± 4.5
14,Cc1ccc(N2CCC(CCOc3ccc(S(C)(=O)=O)cc3)CC2)nn1,11.1 ± 10
15,[N-]=[N+]=N[C@H]1C[C@H](n2ccc(=O)[nH]c2=O)O[C@@H]1CO,11.5 ± 5.3
16,COC(=O)Nc1nc2c(C)cccc2[nH]1,78.2 ± 11
17,COc1cc(Cc2cnc(N)nc2N)cc(OC)c1OC,16.3 ± 11
18,O=[N+]([O-])c1cn(Cc2nc(O)nc(O)c2Br)cn1,8.29 ± 4.9
19,O=c1cc(NCCCN[C@@H]2CCOc3c(Br)cc(Br)cc32)[nH]c2ccsc12,8.91 ± 4
20,Cc1oncc1C(=O)Nc1ccc(C(F)(F)F)cc1,6.66 ± 5

row,Structure (SMILES),progeny production [%]
1,COc1cc2c(O)c3c(c(-c4ccc5c(c4)OCO5)c2cc1OC)C(=O)OC3,3.64 ± 3.2
2,O=c1nc(N2CCN(CC3CCCCC3)CC2)sc2c([N+](=O)[O-])cc(C(F)(F)F)cc12,9.3 ± 5.1
3,CCc1cc(Cc2cnc(N)nc2N)cc2c1N(C)CCC2C (stereo not given),4.65 ± 0.53
4,CC(=O)N[C@H](C)C(=O)N[C@H](Cc1ccccc1)C(=O)O,10 ± 3.2
5,Nc1cc(-c2nc3ccccc3[nH]2)n[nH]c1=O,10.7 ± 4.7
6,O=S(=O)(Nc1ccc(O)cc1)c1cccc2cccnc12,12 ± 6.6
7,C[C@H](NC(CC(=O)c1ccccc1C(F)(F)F)C(=O)O)c1ccccc1 (stereo not given in full),5.89 ± 3.9
8,COc1nc2ccc(Br)cc2cc1[C@@H](c1ccccc1)[C@@](O)(CCN(C)C)c1cccc2ccccc12,14.3 ± 4.9
9,C[C@@H](NC(=O)c1cccc(-c2cnc(-c3cc4ccccc4cn3)[nH]2)c1)c1ccc(F)cc1,8.24 ± 5.7
10,C[C@H](Cn1cnc2c(N)ncnc21)OCP(=O)(O)O,17.4 ± 6
11,CN1CCN(c2ccc3[nH]c(-c4ccc5[nH]c(-c6ccc(O)cc6)nc5c4)nc3c2)CC1,15.4 ± 12
12,COc1ccc2nc(-c3ccccc3)cc(O)c2c1,8.32 ± 3.4
13,CC1(C)[C@H](C(=O)O)N2C(=O)C[C@H]2S1(=O)=O,10.7 ± 7.8
14,Cc1nc(-c2ccc(C3N(C)c4ccc(F)cc4C(=O)N3c3ccccc3)s2)cs1 (stereo not given),6.47 ± 4.9
15,O=C(O)c1cc(-c2ccccc2)nc2ccccc12,6.83 ± 4.5
16,Cc1cc(Nc2ccc(F)cc2)nc(SCc2nc3ccccc3[nH]2)n1,16.7 ± 14
17,Clc1cc2nc(C3CCNCC3)n(Cc3ccc(CNCCc4c[nH]cn4)cc3)c2cc1Cl,10.3 ± 7.1
18,CCc1nc(N)nc(N)c1C#CC(C)c1cc(OC)cc(-c2ccncc2)c1 (stereo not given),9.94 ± 7.4
19,O=C(Cc1ccccc1F)Nc1nc2ccccc2[nH]1,8.29 ± 4.9
20,C[C@@H](NC(=O)c1ccccc1-c1ccccc1)B(O)O,21.8 ± 15

# — the supplement of paper PMC10732440
